Compound activity as filed in PubChem BioAssay.
A selection: hits, their analogues and other compounds. The true share with any hit is near 21%.
Pf growth 48h: P. falciparum growth inhibition at 48 hours (one generation); AID 504832; hit rate 5.9% among 310,000; Potency, µM (highest dose often 28.7 µM), for inactives: at the top dose activity change, negative = inhibition, usual class: inhibitors; P. falciparum luciferase growth in erythrocytes, 48 h; also: potency is read from the fitted curve at half-maximal effect; % is scaled to controls: 0 for no effect and ±100 for the full control effect
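Firefly luciferase activity from engineered P. falciparum reports growth; inhibitors lower the luminescent signal. Cultures contained 2% hematocrit erythrocytes at 0.1% final parasitemia.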
NS1 function inh: inhibitors of influenza NS1 protein function; Potency, µM (titrated, usually from 46.1 µM), without a hit: at the highest dose activity, positive = more growth; hit rate 0.4% among 270,000; AID 2326; calls by dose curve; also: potency is read from the fitted curve at half-maximal effect; actives are rising curves; nearly all actives have a fitted effect of over 50% in size
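S. cerevisiae expressing influenza A NS1, grown in glucose, washed, then diluted 1:100 into pH 6.0 -URA galactose medium with 23 nl compound. Growth recovery read as OD600; NS1-free strain serves as control.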
SARS PLP yeast: blocks SARS-CoV papain-like protease in a yeast assay; Potency, µM (series often up to 32.9 µM), for inactives: at the highest dose activity, positive = growth rescue, hits mostly activators; S. cerevisiae expressing SARS-CoV PLpro, growth rescue; hit rate 0.19% among 330,000; calls by dose curve; also: potency is read from the fitted curve at half-maximal effect; 0% is about no effect; nearly all actives have a fitted effect of over 55% in size
Shiga inhibitor: Shiga toxin inhibition | hit rate 9.2% among 290,000 | AID 2315 | inhibition, % at 38.7 µM | Vero cells, Shiga toxin protein synthesis inhibition reporter; in the data active = inhibition mostly above about 28%, no sharp cut-off; inactive = mostly below about 43%; also: 0% is about no effect
Cycloheximide cs: counter-screen for Shiga toxin inhibitors: cycloheximide protein synthesis inhibition. cell reporter, cycloheximide protein synthesis inhibition counterscreen. hit rate 12% among 300,000. max response, %. AID 2314; in the data active = max response mostly above about 13%, no sharp cut-off; inactive = mostly below about 14%; also: read at 38.3 µM for the half of the compounds with a filed dose; 0% is about no effect
Pf growth 96h: P. falciparum growth inhibition at 96 hour, primary screen for plastid delayed-death inhibitors | P. falciparum luciferase reporter growth, 96 h | Potency, µM (highest dose often 28.7 µM), for the others: at the highest dose activity change, negative = inhibition, most hits filed as inhibitors | hit rate 6.9% among 320,000 | AID 504834; also: potency is read from the fitted curve at half-maximal effect; % is scaled to controls: 0 for no effect and ±100 for the full control effect
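Readout is luminescence from an integrated firefly luciferase in P. falciparum. Red cells, 2% hematocrit and 0.05% parasitemia final, were cultured with compound through two parasite generations (96 hours) at 37 C, 5% CO2.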
* = called active by the depositor; [ ] = dose if it differs, or a comment. Unless noted, calls follow the shape of the dose curve; as a rule, active = well fitted inhibition curve with a large enough effect; inconclusive = small, poorly fitted or top-dose-only effect, or another doubt; inactive = no such curve, though single readings can be large or run the other way.

Screening COc1ccc2cc(C)c3nnc(SCC(=O)Nc4nc(-c5ccccc5)cs4)n3c2c1 returned Pf growth 48h inconclusive, NS1 function inh 2%, SARS PLP yeast 0%, Shiga inhibitor -19, Cycloheximide cs -5 and Pf growth 96h inconclusive.
Screening Cc1ccc(C)c(S(=O)(=O)NC(C)C(=O)Nc2ccc(-c3nc4ccccc4s3)cc2)c1 (configuration not stated) returned Pf growth 48h 130%, NS1 function inh -5%, SARS PLP yeast -14%, Shiga inhibitor 83*, Cycloheximide cs 53* and Pf growth 96h 71%.
Screening C=CCNC(=S)N1CCN(c2cc3c(cc2F)c(=O)c(C(=O)O)cn3CC)CC1 returned Pf growth 48h inconclusive, NS1 function inh 7%, SARS PLP yeast 0%, Shiga inhibitor -8, Cycloheximide cs -2 and Pf growth 96h 2.3µM*.
For CCOC(=O)Cc1csc(NC(=O)/C=C/c2ccccc2Cl)n1 the results were Pf growth 48h 6%, NS1 function inh -7%, SARS PLP yeast -2%, Shiga inhibitor 71*, Cycloheximide cs 38* and Pf growth 96h 82%.
For CC(C)Nc1ccc(Nc2ccnc3cc4ccccc4cc23)cc1 the results were Pf growth 48h 0.52µM*, NS1 function inh -9%, SARS PLP yeast -1%, Shiga inhibitor 9, Cycloheximide cs 9 and Pf growth 96h 0.59µM*.
Screening O=C(Nc1cccc(NC(=O)c2ccco2)c1)c1ccc2c(c1)OCCO2 returned Pf growth 48h 32%, NS1 function inh -3%, SARS PLP yeast 1%, Shiga inhibitor 43, Cycloheximide cs 22 and Pf growth 96h -2%.
`O=C(NNc1ccc([N+](=O)[O-])cc1)c1ccccc1Cl` gave Pf growth 48h 35%, SARS PLP yeast -3%, Shiga inhibitor 5, Cycloheximide cs 6 and Pf growth 96h 0%.
O=C(O)COc1ccc(/C=N/n2c(COc3ccccc3)nc3ccccc3c2=O)cc1 was read as Pf growth 48h 37%, NS1 function inh -5%, SARS PLP yeast 7%, Shiga inhibitor 40, Cycloheximide cs 23 and Pf growth 96h -12%.
`Cc1cc(C)c(C)c(S(=O)(=O)NCC(=O)NCC2CCCCC2)c1C` gave Pf growth 48h -16%, NS1 function inh 10%, SARS PLP yeast -4%, Shiga inhibitor -12, Cycloheximide cs -2 and Pf growth 96h 2%.
`CC(C)C(=O)N1CCN(c2nc(-c3ccc(Cl)cc3)cs2)CC1` gave Pf growth 48h 6%, NS1 function inh -1%, SARS PLP yeast 0%, Shiga inhibitor 32, Cycloheximide cs -2 and Pf growth 96h 40%.
O=C(NCc1ccccc1)c1nnc(CS(=O)(=O)c2ccccc2)o1 was read as Pf growth 48h inconclusive, NS1 function inh 1%, SARS PLP yeast 2%, Shiga inhibitor -8, Cycloheximide cs -4 and Pf growth 96h 94%.
O=C(Nc1ccccc1F)c1ccc(O)c2ncccc12 was read as Pf growth 48h 4.1µM*, SARS PLP yeast 2% and Pf growth 96h 1.5µM*.
`O=C(CCNC(=O)c1ccccc1Cl)Nc1cc(S(=O)(=O)N2CCOCC2)ccc1N1CCCC1` gave Pf growth 48h -14%, NS1 function inh 4%, SARS PLP yeast -7%, Shiga inhibitor 4, Cycloheximide cs -4 and Pf growth 96h -4%.
OCC1(CCCc2ccccc2)CCN(Cc2ccc(F)cc2)CC1 was read as Pf growth 48h -19%, NS1 function inh 2%, SARS PLP yeast 0%, Shiga inhibitor -11, Cycloheximide cs -2 and Pf growth 96h -23%.
`CN1C(=O)[C@H]2[C@@H](/C=C/c3ccccc3)N3C(=O)CN(Cc4ccc(-c5ccccc5)cc4)C(=O)[C@@]3(Cc3ccccc3)[C@H]2C1=O` gave Pf growth 48h inconclusive, NS1 function inh inconclusive, SARS PLP yeast -4%, Shiga inhibitor 1, Cycloheximide cs -2 and Pf growth 96h inconclusive.
